In the supplement of paper PMC9254222:
The full ranking holds about 1,100 compounds; the median of “Renilla luciferase signal (cell health) relative to plate median” is about 0.97, and the highest 2% start at about 1.6. This is one part of a sample in which the highest values are shown more often than they occur.

System: HEK293T (UBE3A T485A transfected, BAR Wnt reporter)
Assay: Renilla luciferase signal (cell health) relative to plate median (fold (linear ratio)); higher = higher Renilla signal
Details: 24 h
Method in brief: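 Each value averages four biological replicates in HEK293T cells grown at 4500 cells/well in DMEM with 10% FBS at 37°C and 5% CO2. The cells were transfected with a BAR firefly luciferase Wnt reporter, TK-Renilla and an expression plasmid, then four hours later robotically treated with the chemicals at 0.01–100 uM for 24 h. Dual-Glo luciferase signals were median-centred per plate, with the firefly/Renilla ratio reported as Wnt activity and raw Renilla as cell health.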

SMILES	Renilla luciferase signal (concentration: 0.01 uM)	Renilla luciferase signal (concentration: 0.1 uM)	Renilla luciferase signal (concentration: 1 uM)	Renilla luciferase signal (concentration: 10 uM)	Renilla luciferase signal (concentration: 100 uM)
O=[N+]([O-])c1ccc([O-])cc1.[Na+] [Sodium 4-nitrophenolate]	–	0.98	0.86	0.924	0.669
COc1c(Cl)ccc(Cl)c1C(=O)O [Dicamba]	1.07	1.05	1.14	1.04	1.52
Cc1c(C)c2c(c(C)c1O)CCC(C)(CCCC(C)CCCC(C)CCCC(C)C)O2 (stereo not drawn) [Vitamin E (alpha-tocopherol)]	1.15	1.02	0.963	1.28	1.99
CCCCC(CC)CO (stereo not given) [2-Ethyl-1-hexanol]	–	0.758	0.775	0.504	1.25
C#CCOC(=O)[C@@H](C)Oc1ccc(Oc2ncc(Cl)cc2F)cc1 [Clodinafop-propargyl]	0.926	1.11	1.04	1.01	0.269
Nc1cccc2c(N)cccc12 [1,5-Naphthalenediamine]	–	0.805	0.822	0.856	0.73
C=CCc1cc(S(=O)(=O)c2ccc(O)c(CC=C)c2)ccc1O [4,4'-Sulfonylbis[2-(prop-2-en-1-yl)phenol]]	–	1	1.11	1.34	0.0284
CCCC(=O)O [Butanoic acid]	–	1.03	1.11	1.14	1.73
Oc1cc2ccccc2c2ccccc12 [9-Phenanthrol]	–	1.08	1.05	1.01	0.0207
CCc1c(C(=O)NN2CCCCC2)nn(-c2ccc(Cl)cc2Cl)c1-c1ccc(Br)cc1 [Surinabant]	–	1.06	1.07	0.127	0.363
O=C(O)c1cccc(N(Cc2cccnc2)c2ccc(OC(F)F)c(OC(F)F)c2)c1	–	1.15	1.14	1.24	0.322
O=C(N[C@@H](Cc1ccccc1)[C@@H](O)C(=O)N1C[C@@H](O)[C@@H](O)C1)c1cc2cc(Cl)ccc2[nH]1 [Ingliforib]	–	0.797	0.711	0.851	0.148
O=c1ccc2ccccc2o1 [Coumarin]	–	1.21	1.07	1.11	1.15
CC=Cc1ccc(O)c(OC)c1 [Isoeugenol]	–	0.954	1.01	0.993	0.945
O.O=C1[N-]S(=O)(=O)c2ccccc21.[Na+] [Sodium saccharin hydrate]	–	1.05	1.15	1.35	1.71
Nc1ncn([C@@H]2O[C@H](CO)[C@@H](O)[C@H]2O)c(=O)n1 [5-azacytidine]	0.936	0.572	0.391	0.138	0.596
Cc1cc(C=C2SC(=O)N(c3ccccc3)C2=O)c(C)n1-c1cccnc1	–	1.02	1.06	0.979	0.257
COC(=O)CCCCC(=O)OC [Dimethyl adipate]	–	0.854	0.917	0.874	1.11
CCOCCO [2-Ethoxyethanol]	–	1.23	1.26	1.38	1.66
S=C([S-])NCCNC(=S)[S-].[Mn+2] [Maneb]	0.874	1.01	0.995	0.968	0.105
CC(C(C)N1CC(=O)NC(=O)C1)N1CC(=O)NC(=O)C1 (stereo not given)	0.735	0.674	0.785	0.383	0.396

SMILES	Renilla luciferase signal (concentration: 0.01 uM)	Renilla luciferase signal (concentration: 0.1 uM)	Renilla luciferase signal (concentration: 1 uM)	Renilla luciferase signal (concentration: 10 uM)	Renilla luciferase signal (concentration: 100 uM)
CN(C)C(=O)Nc1ccc(Cl)c(Cl)c1 [Diuron]	0.747	1.11	1.06	0.951	0.328
CSC(=O)c1cccc2nnsc12 [Acibenzolar-S-methyl]	0.985	1.18	1.05	1.07	1.8
CN(C)CCCN(C)CCCN(C)C [2,6,10-Trimethyl-2,6,10-triazaundecane]	–	0.932	0.811	0.918	0.932
CC(=O)S[C@H](C(=O)N[C@H]1Cc2ccccc2[C@H]2CCC[C@@H](C(=O)O)N2C1=O)C(C)C [Ilepatril]	–	0.879	0.836	0.857	1.53
COCCO [2-Methoxyethanol]	1.12	1.02	0.98	0.983	1.53
CCOc1ccc2[nH]cc(C(=O)NCc3ccccc3)c(=O)c2n1	–	1.05	1.12	1.22	0.85
Cn1c(=O)c2[nH]cnc2n(C)c1=O [Theophylline]	–	0.944	0.973	0.911	1.09
O=C([O-])c1ccc2c(c1)nc(C(=O)NC1CCN(C3CC3)CC1)n2Cc1cc(-c2ccc(Cl)s2)on1.[Na+]	–	0.987	0.823	0.947	0.531
CC1(C)NC(=O)N(c2ccc([N+](=O)[O-])c(C(F)(F)F)c2)C1=O [Nilutamide]	–	1.05	1.09	0.995	0.268
CC(=O)OC1C(=O)C2(C)C(O)CC3OCC3(OC(C)=O)C2C(OC(=O)c2ccccc2)C2(O)CC(OC(=O)C(O)C(NC(=O)c3ccccc3)c3ccccc3)C(C)=C1C2(C)C (stereo not given) [Taxol]	0.147	0.104	0.111	0.131	0.0793
CCCC(CCC)C(=O)O [Valproic acid]	0.788	0.847	0.87	0.883	1.56
CCCCOC(=O)c1ccccc1 [Butyl benzoate]	–	0.872	0.958	1.1	1.1
Nc1cccc(N)c1 [1,3-Benzenediamine]	–	1.19	1.05	1.19	1.74
Cc1cc(SC2=C(O)C[C@@](CCc3ccc(N)cc3)(C(C)C)OC2=O)c(C(C)(C)C)cc1CO	–	0.926	1.01	0.952	0.324
CC[C@H]1OC(=O)[C@H](C)[C@@H](O[C@H]2C[C@@](C)(OC)[C@@H](O)[C@H](C)O2)[C@H](C)[C@@H](O[C@@H]2O[C@H](C)C[C@H](N(C)C)[C@H]2O)[C@](C)(O)C[C@@H](C)C(=O)[C@H](C)[C@@H](O)[C@]1(C)O [Erythromycin]	–	0.894	1.14	2.38	5.97
CCCCCCCC/C=C\CCCCCCCC(=O)OC[C@@H](O)[C@H]1OC[C@H](O)[C@H]1O [Sorbitan, mono-(9Z)-9-octadecenoate]	–	1	0.88	0.863	0.85
CCCCCCCC(=O)O [Octanoic acid]	–	0.834	0.792	0.83	1.09
CCOC(=O)COc1cc(-n2ncc(C(F)(F)F)c(C)c2=O)c(F)cc1Cl [Flufenpyr-ethyl]	1.2	0.957	1.07	1.03	1.51
COc1cc(C=O)ccc1O [4-Hydroxy-3-methoxybenzaldehyde]	–	0.805	0.833	0.848	0.902
c1ccc(Nc2ccccc2)cc1 [Diphenylamine]	1.09	1.05	1.06	1.09	1.82
Cn1cc[nH]c1=S [Methimazole]	–	0.331	0.23	0.141	2.27

SMILES	Renilla luciferase signal (concentration: 0.01 uM)	Renilla luciferase signal (concentration: 0.1 uM)	Renilla luciferase signal (concentration: 1 uM)	Renilla luciferase signal (concentration: 10 uM)	Renilla luciferase signal (concentration: 100 uM)
C=CCOC(Cn1ccnc1)c1ccc(Cl)cc1Cl (stereo not given) [Imazalil]	0.797	0.885	0.939	0.777	0.0667
O=C(O)Cc1cc(I)c(Oc2cc(I)c(O)c(I)c2)c(I)c1 [Tetrac]	–	1.07	1.06	1.11	1.28
CCNc1cccc(C)c1 [N-Ethyl-3-methylaniline]	–	1.02	0.916	0.98	0.872
Cc1cccc(Nc2cc(Cl)nc(SCC(=O)O)n2)c1C [Pirinixic acid]	–	0.799	0.871	0.861	1.71
O=C(O)CCCCC(=O)O [Hexanedioic acid]	–	0.851	0.762	0.865	1.08
C[C@]12CC[C@@H]3c4ccc(O)cc4C[C@@H](CCCCCCCCCS(=O)CCCC(F)(F)C(F)(F)F)[C@H]3[C@@H]1CC[C@@H]2O (stereo partly drawn) [Fulvestrant]	–	1.07	1.04	1.09	0.48
NC(=O)N(O)[C@@H]1C=C[C@H](Oc2cccc(Oc3ccc(F)cc3)c2)C1	–	1.08	0.968	1.14	0.801
CNC(CC(=O)O)C(=O)O (stereo not given)	1.02	1.14	0.949	1.02	1.9
CCCCCCC(C)OC(=O)COc1nc(F)c(Cl)c(N)c1Cl (stereo not given) [Fluroxypyr-meptyl]	1.04	1.3	1.15	1.2	2.31
CC(C)CC(C)(O)C#CC(C)(O)CC(C)C (stereo not given) [2,4,7,9-Tetramethyl-5-decyne-4,7-diol]	–	0.987	0.919	0.966	0.295
COc1ccc2c(c1)c(CC(=O)O)c(C)n2C(=O)c1ccc(Cl)cc1 [Indomethacin]	–	1.09	1.15	1.17	0.248
CC[C@H](C)C(=O)O[C@H]1C[C@H](O)C=C2C=C[C@H](C)[C@H](CC[C@@H](O)C[C@@H](O)CC(=O)[O-])[C@H]21.[Na+] [Pravastatin sodium]	–	1.01	0.866	1.1	1.15
CCCCCCCCCC(=O)O [Decanoic acid]	–	0.743	0.768	0.634	0.979
CCOC(=O)C(C)Oc1ccc(Oc2nc3ccc(Cl)cc3o2)cc1 (stereo not given) [Fenoxaprop-ethyl]	0.9	0.851	1.02	1.13	1.78
CCN(CC)CCOc1ccc(C(=C(Cl)c2ccccc2)c2ccccc2)cc1.O=C(O)CC(O)(CC(=O)O)C(=O)O [Clomiphene citrate (1:1)]	–	0.837	0.85	0.818	1.02
O=C(O)c1cccc(C(=O)O)c1 [1,3-Benzenedicarboxylic acid]	–	1.04	1.04	1.06	1.35
NC(=O)N/N=C/c1ccc([N+](=O)[O-])o1 [Nitrofurazone]	–	1.03	1.13	1.44	0.334
c1ccc2c(c1)ccc1ccccc12 [Phenanthrene]	–	0.817	0.792	0.858	0.898
O=C1OC(=O)C2C3C=CC(C3)C12 (stereo not given) [2-Norbornene-5,6-dicarboxylic anhydride]	–	0.885	0.853	0.966	1.39
O=C([O-])c1[nH]n(-c2ccc(S(=O)(=O)[O-])cc2)c(=O)c1/N=N/c1ccc(S(=O)(=O)[O-])cc1.[Na+].[Na+].[Na+] [FD&C Yellow 5]	–	1.1	1.15	1.15	0.999
